# Screening results: PubChem, National Center for Advancing Translational Sciences (NCATS)
# Rows were chosen to be rich in hits. Some 12% of all compounds tested hit in one or more screens of this group.
# HP1b chromo inh: blocks HP1-beta chromodomain binding to methylated histone tails; AID 540317; actives 0.56% (n = 390,000); Potency, µM (series often up to 114 µM), actives largely listed as inhibitors; AlphaScreen HP1-beta / biotin-H3K9me3 peptide binding; P83916; note: nearly all actives have a fitted effect of over 70% in size
#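 Compound inhibition of the preformed complex between 50 nM HP1-beta and 50 nM biotinylated H3K9me3 peptide was read by AlphaScreen. Buffer was PBS pH 7.4 with 0.01% Tween-20. Incubations ran 30 min at room temperature, with 10 ug/mL donor/acceptor beads.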
# Sfp inh: Sfp phosphopantetheinyl transferase inhibition | Potency, µM, most hits filed as inhibitors | Biochemical Sfp PPTase activity, qHTS | actives 3.5% (n = 310,000);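 note: the enzyme is Sfp with the accession as filed and its product quenches rhodamine fluorescence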
#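 Fluorescence-quenching assay with 15 nM Sfp, 5 uM rhodamine-CoA and 12.5 uM BHQ-2-labelled ybbR peptide in pH 7.6 Hepes/MgCl2 buffer. Enzyme was pre-incubated with compound for 15 min at room temperature. Rate was taken from the 30-min fluorescence change (525/598 nm).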
# BAZ2B block: blocks human BAZ2B; AlphaScreen BAZ2B-H3K14Ac peptide displacement; Potency, µM (doses to about 114 µM), most hits filed as inhibitors; actives 4.4% (n = 360,000); AID 504333; note: nearly all actives have a fitted effect of over 60% in size
#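 Multi-concentration screen (max 110 uM) measuring displacement of acetylated histone H3 peptide from BAZ2B by AlphaScreen, using 50 nM protein, 50 nM peptide and 10 ug/mL streptavidin donor plus Ni-chelate acceptor beads.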
# PLK1 PBD block: PLK1 (human) polo-box domain binding inhibition | Plk1 PBD binding of FITC phosphopeptide, fluorescence polarization | actives 2.8% (n = 360,000) | Potency, µM, actives largely listed as inhibitors | P53350 | AID 720504; note: series mostly up to about 57 µM; nearly all actives have a fitted effect of over 65% in size
# G9a block: blocks human histone lysine methyltransferase G9a | Potency, µM (titrated, usually from 102 µM), actives largely listed as inhibitors | G9a H3K9 monomethylation, AlphaScreen, 2 h | actives 8.8% (n = 350,000) | AID 504332 | Q96KQ7; note: nearly all actives have a fitted effect of over 75% in size
#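 Compounds were preincubated with 20 nM G9a for 15 min, after which biotinylated H3K9 peptide (500 nM) and SAM (20 uM) started a 2 h room-temperature reaction. Monomethylated product was quantified by antibody-based AlphaScreen chemiluminescence.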
# JMJD2A Tudor inh: JMJD2A Tudor domain (human) inhibition; AlphaScreen JMJD2A-Tudor / H3K4me3 peptide binding; Potency, µM (highest dose often 114 µM), usual class: inhibitors; actives 4.4% (n = 390,000); AID 504339; O75164; note: nearly all actives have a fitted effect of over 50% in size
# Numbers stand for hits; . = inactive; ? = inconclusive; / = no result shown; [ ] = dose if it differs, or a comment. Calls come from the whole dose curve; as a rule, active = well fitted curve in the direction sought with a large enough effect; inconclusive = small, poorly fitted or top-dose-only effect, or another doubt; inactive = no such curve, though single readings can be large; an effect the other way counts as inactive or inconclusive.
SMILES,HP1b chromo inh,Sfp inh,BAZ2B block,PLK1 PBD block,G9a block,JMJD2A Tudor inh
CCc1nc2c(OCCn3cccc3)cccn2c1N(C=O)Cc1ccccc1,/,/,/,.,/,/
COc1ccc(/C(O)=C2/C(=O)C(=O)N(CCCC(=O)O)C2c2ccc(OC)cc2)cc1 (stereo not drawn),.,.,?,.,.,45µM
CN(C)S(=O)(=O)c1cccc(NC(=O)c2ccc(S(=O)(=O)N3CCCCC3)cc2)c1,.,/,.,.,?,89µM
COc1cc(OC)c(NC(C)C(=O)NCc2ccccc2)cc1Cl (stereo not drawn),.,?,?,.,?,.
CN(C)c1ccc(CNC(=O)C2CCN(C(=O)c3ccc(-n4ccc5ccccc54)s3)CC2)cc1,?,/,.,/,?,18µM
CC(=O)NC(=S)NNC(=O)CCc1ccccc1,.,?,.,?,8.91µM,?
CCOC(=O)Cc1c(-c2cccc(Cl)c2)nc2c3ccccc3ccn12,/,/,/,.,/,/
CC(=O)c1cccc(-n2nnnc2SCC(=O)Nc2cc(C)on2)c1,.,.,.,?,.,.
COc1ccc(C(c2nnnn2C2CCCC2)N2CCc3ccccc3C2)cc1OC (stereo not drawn),.,.,?,.,.,.
CC(=O)c1ccc(NC(=O)c2ccc(-c3ccc(Cl)cc3)o2)cc1,.,/,.,/,?,.
Clc1cccc(Nc2ncnc3c2nc2n3CCCCC2)c1,.,/,.,/,.,.
CC1(C)C/C(=N\NC(=S)Nc2ccccc2F)c2cc(O)ccc2O1,7.9µM,.,?,?,?,18µM
COc1cccc(N=C2NC(=O)/C(=C/c3cc([N+](=O)[O-])ccc3O)S2)c1,?,.,56.2µM,.,?,?
Cc1cc(NS(=O)(=O)c2ccc(NC(=O)c3ccc(Cl)cc3[N+](=O)[O-])cc2)no1,.,.,.,.,.,.
Cc1c(C(=O)N2CCCC2)oc2c1-c1nn(CC(=O)NCc3ccccc3Br)cc1CC2,.,/,.,/,?,.
OC(C#CCN1CCCCC1)(c1ccccc1)c1ccccc1,.,.,.,.,.,.
O=[N+]([O-])c1cc(Br)cc(/C=N/n2cnnc2)c1O,.,.,?,?,31.6µM,.
Cc1c(C(=O)NC(c2ccccn2)C(F)(F)F)oc2c(F)cccc12 (stereo not drawn),.,.,.,.,.,.
COc1cccc(CNC(=O)CCc2c(C)c3cc4c(C)c(C)oc4cc3oc2=O)c1,.,/,.,/,.,.
Cc1cc(Cl)c(C)c(S(=O)(=O)Oc2ccccc2NC(=O)CCC(=O)O)c1Cl,.,/,.,.,.[12.7 µM],.
O=C(Cc1ccc(Br)cc1)N1CCOCC1,.,.,.,.,79.4µM,.
CC(C)(C)c1cc(C(=O)O)n[nH]1,.,.,?,.,13µM,50µM
OC(CCc1cccc(Cl)c1)c1cccs1 (stereo not drawn),.,.,.,21µM,.,.
CCN(CC)c1ccc(NC(=S)NC(=O)Cc2ccccc2)cc1,?,.,11.2µM,?,7.94µM,25.1µM
Cc1ccc(C)c(CSc2c(C(C)C)cnc3c2c(=O)n(C)c(=O)n3C)c1,.,/,.,/,?,.
SMILES,HP1b chromo inh,Sfp inh,BAZ2B block,PLK1 PBD block,G9a block,JMJD2A Tudor inh
COc1ccc(O)c(-c2cc(-c3cccs3)[nH]n2)c1,.,.,70.8µM,?,.,.[11.4 µM]
COc1ccccc1/C=C1\SC(=S)N(CCC(=O)NC2=NCCS2)C1=O,?,.,.,.,.,.
Cn1c(=O)n(C)c2cc(CNCc3ccc(F)cc3)ccc21,.,/,.,/,.,.
CCOc1ccccc1N1CCN(C2=C(NS(=O)(=O)c3cccs3)C(=O)c3ccccc3C2=O)CC1,?,?,8.9µM,.,?,8.9µM
O=C(Oc1cccc(C(=S)N2CCOCC2)c1)c1cccc([N+](=O)[O-])c1,.,.,.,.,45µM,.
Cc1ccc2nsnc2c1N,.,.,.,.,/,.
CCOc1ccc(C(=O)c2ccc(OCC)c(N)c2)cc1N,.,.,.,.,.,?
Cc1ccc(NNC(=O)c2ccno2)cc1C,.,.,.,?,6.31µM,79.4µM
Cc1cc2c(s1)c1cnn(Cc3cccc(C(F)(F)F)c3F)c(=O)c1n2C,/,/,/,/,/,.
O=C(Nc1sc2c(c1C(=O)O)CCCC2)c1cccc(Cl)c1,.,.,.,?,.,.
COc1ccc(C2C(C(N)=O)=C(C)Nc3nc(-c4ccccc4Cl)nn32)cc1 (stereo not drawn),.,/,.,/,.,.
COc1cc(C2N(c3cc(C)on3)C(=O)C3CCCN32)cc(OC)c1OC (stereo not drawn),.,.,.,.,.,?
COc1ccccc1OCCCCNC(C)(C)C,.,.,/,.,.,.
CC(C)Cc1cc(C(=O)O)n[nH]1,.,.,50µM,.,.[12.7 µM],25µM
COc1ccc(-c2nc(C#N)c(N3CCN(c4ccccc4)CC3)o2)cc1,.,.,?,.,8.9µM,?
COc1ccccc1-c1sc2cc3c(cc2c1C#CC1(O)CCCCC1)OCO3,.,/,79µM,.,.[0.501 µM],.
CN(C)c1ccc(N/C(N)=N/c2nc(C(F)(F)F)cc(C(F)(F)F)n2)cc1,.,.,?,.,13µM,.
C=CCn1c(O)c(N=NC(=S)Nc2cccc(OC)c2)c2ccccc21,?,.,7.94µM,.,28.2µM,?
O=C1/C(=C/c2ccco2)Cc2ccccc21,.,.,?,.,?,.
Cc1ccc2sc(N(CCN(C)C)C(=O)c3ccc4ccccc4c3)nc2c1C,.,?,?,.,/,?
Cc1ccc(Nc2c([N+](=O)[O-])ccc3nonc23)c(C)c1,?,.,?,.,?,?
